Measured values reported in the supplement of paper PMC4954754.
± gives the uncertainty stated by the source.

system: HEK293T-Rex XBP1-RLuc; assay: XBP1-RLuc splicing reporter activation, triplicate, relative to 500 nM thapsigargin (% of thapsigargin); higher = stronger IRE1/XBP1s reporter activation; conditions: 6.8 µM; 18 h; screen: confirmation
Procedure: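 HEK293T-Rex cells stably expressing the ERSE-firefly luciferase (BiP promoter, ATF6-preferring) or XBP1-splicing Renilla luciferase (IRE1/XBP1s) reporter, 1536-well plates, compound at 6.8 µM for 18 hr at 37 °C; luminescence read […] and expressed as % activation = 100*(compound - median DMSO)/(median 500 nM thapsigargin - median DMSO). Primary screen was single-pass; confirmation screen in triplicate (mean ± SD).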

Row | Structure (SMILES) | XBP1-RLuc splicing reporter activation
1 | CCOc1ccc2nc(NC(=O)c3ccn(C)n3)sc2c1 | -1.23 ± 2
2 | COc1ccc(NC(=O)/C(Cl)=C\c2ccccc2)cc1 | -0.467 ± 2.4
3 | Cc1ccc(O)c(NC(=O)c2cc(-c3ccc(F)cc3)on2)c1 | 15.9 ± 0.37
4 | Cc1ccccc1NC(=O)c1sc2nc(N)c(C#N)c(-c3ccc(C(C)C)cc3)c2c1N | 15.4 ± 2.4
5 | CN1C(=O)/C(=C\c2ccc(O)c(O)c2)SC1=S | 13.9 ± 1.8
6 | CCCCNC(=O)c1cc(-c2ccc(F)cc2)on1 | 7.08 ± 0.26
7 | Cc1cc2nc(/C(C#N)=C/c3ccco3)[nH]c2cc1C | 4.3 ± 0.47
8 | c1ccc2cc(-c3cnnc(N4CCOCC4)n3)ccc2c1 | 1.22 ± 0.96
9 | Cc1cc(C)nc(/N=C(\N)Nc2ccc(OCc3ccccc3)cc2)n1 | 78.3 ± 5.3
10 | C(=C\c1ccccc1)/C=N/Nc1nc2ccccc2[nH]1 | 5.21 ± 0.2
11 | CCCNC(=O)c1cc(-c2ccc(F)cc2)on1 | 4.12 ± 0.34
12 | Cc1ccc(Nc2nc(N)c3ccccc3n2)cc1Cl | 8.06 ± 2.4
13 | CC(C)c1ccc(/C=N\NC(=O)c2ccccc2)cc1 | 6.81 ± 0.33
14 | Cc1ccc(O)c(-c2cc(C(F)(F)C(F)F)no2)c1 | 13.8 ± 1.5
15 | OCCNc1nc(Nc2ccc(Cl)c(Cl)c2)nc2ccccc12 | 42.7 ± 1.8
16 | Fc1ccc(-c2nnc3ccc(N4CCN(c5ccccn5)CC4)nn23)cc1 | 38.3 ± 2.6
17 | Nc1ccc2nc(-c3cc(Cl)c(N)c(Cl)c3)[nH]c2c1 | 13.2 ± 1.2
18 | Cc1ccc(O)c(NC(=S)NC(=O)/C=C/c2ccco2)c1 | 1.05 ± 0.43
19 | CN(C)c1ccc(/C=C(/C#N)C(=O)Nc2ccc(O)cc2)cc1 | 22.2 ± 0.63
20 | Cc1ccc2c(N)c(C(=O)c3ccc4c(c3)OCO4)sc2n1 | 5.3 ± 0.72

Row | Structure (SMILES) | XBP1-RLuc splicing reporter activation
21 | OCCNc1nc(Nc2ccc(Br)cc2)nc2ccccc12 | 23.4 ± 2.2
22 | Nc1cn(-c2ccccc2)nc1-c1cccs1 | 50.6 ± 2.8
23 | Cc1ccc2nc(/C(C#N)=C/c3ccc(O)c(O)c3)[nH]c2c1 | 16.5 ± 0.47
24 | COCCNC(=O)c1cc(-c2cccs2)on1 | 6.38 ± 1.2
25 | COc1cccc(Nc2nc(-c3ccc(OC)c(F)c3)cs2)c1 | 1.64 ± 0.88
26 | COc1ccc(-c2cc(C(=O)Nc3cc(C)ccc3O)on2)cc1OC | 10.9 ± 1.2
27 | N#Cc1ccc(-c2cccs2)nc1SCc1ccccn1 | 0.766 ± 2.5
28 | Nc1ccc2sc(-c3cc(Cl)c(N)c(Cl)c3)nc2c1 | 10.16 ± 0.093
29 | Nc1c(C(=O)Nc2ccccc2)sc2nc3c(cc12)CCCCC3 | 12.6 ± 4.7
30 | CC(C)c1ccc(NC(=O)/C=C/c2ccco2)cc1 | 4 ± 0.68
31 | COc1ccc(-c2nn(-c3ccccc3)cc2/C=C/C(=O)O)cc1[N+](=O)[O-] | 8.64 ± 1.1
32 | CC(=Nc1ccc(O)cc1)c1sc2ccccc2c1O | 15.7 ± 4.1
33 | COc1ccccc1OCC(=O)Nc1cc(C)ccc1O | 19.6 ± 1.9
34 | Cc1ccc(O)c(NC(=O)c2cc(C3CC3)on2)c1 | 13.9 ± 2.1
35 | N#Cc1c(NC(=O)c2ccc3ncsc3c2)sc2c1CCC2 | 1.45 ± 1.6
36 | O=C1N/C(=C/c2ccc(O)cc2)C(=O)N1c1cccc(Cl)c1 | 61.1 ± 1.4
37 | O=[N+]([O-])c1ccc2nc(/C=C/c3ccccc3)[nH]c2c1 | 1.8 ± 0.81
38 | CC(Oc1ccc(Cl)cc1Cl)C(=O)NNC(=O)c1ccc(O)c(O)c1 (stereo not given) | 15.4 ± 1.8
39 | COc1ccc2oc(=Nc3cc(F)ccc3F)c(C(N)=O)cc2c1 | 4.22 ± 1
40 | COc1ccc(/C=C(\C#N)c2nc3ccccc3n2C)cc1 | -0.499 ± 0.016
